Eight compounds from PubChem BioAssay (NCI) can be followed below.

Test systems include DU-145 prostate; K-562 leukemia; MALME-3M melanoma; MDA-MB-231 breast; RXF 393 renal; SF-268 CNS; SF-295 CNS; SF-539 CNS; UACC-257 melanoma; M14 melanoma; HCT-15 colon; HT29 colon; SNB-75 CNS; SNB-19 CNS; U251 CNS; PC-3 prostate; SK-MEL-5 melanoma; UACC-62 melanoma; LOX IMVI melanoma; SK-MEL-28 melanoma.
Holding throughout (assay): NCI-60 one-dose screen, 48 h (100 = growth as untreated, 0 = no growth, -100 = all killed)
Holding throughout (details): 10 µM unless noted

Molecules are shown by their SMILES. Compounds without any hit were thinned out: in the full panel of roughly 83,000, 20% have a hit.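 Results are percent growth after 48 hours of single-concentration exposure. 100 means growth as in untreated cells, lower positive values show inhibition; negative values down to -100 show cell death.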 Values without a mark were called inactive. Active and inactive are the calls of the source. Rule for the calls: active = growth percent below 10; inactive = the rest.

With `COc1cc2c(=O)n(CCCN(C)C)c3c4cc[nH]c4ncc3c2cc1OC`, the growth in the assay with DU-145 prostate is 30.8%; in the assay with K-562 leukemia it was 54.3%; in the assay on MALME-3M melanoma, 62.4%; in the assay on MDA-MB-231 breast, 50.8%; in the assay on RXF 393 renal, 23.1%; in the assay on SF-268 CNS, 28.3%. Further, the growth is 29.2% in the assay on SF-295 CNS; 73.3% with SF-539 CNS; 87.9% in the assay on UACC-257 melanoma; 40.5% in the assay on M14 melanoma; 54.7% with HCT-15 colon; 16.2% with HT29 colon. For the same compound, the growth was 47.9% in the assay with SNB-75 CNS; 36.6% in the assay on SNB-19 CNS; 35.1% with U251 CNS; 32.8% in the assay on PC-3 prostate; 80.9% in the assay on SK-MEL-5 melanoma; 54.5% with UACC-62 melanoma. For the same compound, the growth in the assay with LOX IMVI melanoma is 25.3%; in the assay on SK-MEL-28 melanoma, 89.9%.
Consider `CC[C@H](C)[C@H](N)C(=O)O`, for which the growth was 106% in the assay with DU-145 prostate; 122% in the assay on K-562 leukemia; 103% in the assay with MALME-3M melanoma; 97.7% in the assay on MDA-MB-231 breast; 96.8% in the assay on RXF 393 renal; 105% in the assay with SF-268 CNS. Also, the growth with SF-295 CNS was 104%; in the assay with SF-539 CNS, 100%; in the assay on UACC-257 melanoma, 119%; with M14 melanoma, 105%; in the assay on HCT-15 colon, 107%; with HT29 colon, 109%. For the same compound, the growth in the assay with SNB-75 CNS is 99.1%; in the assay on SNB-19 CNS it was 105%; in the assay on U251 CNS, 107%; in the assay on PC-3 prostate it was 99.1%; in the assay with SK-MEL-5 melanoma, 101%; in the assay on UACC-62 melanoma, 102%. In addition, the growth with LOX IMVI melanoma was 98.7%; with SK-MEL-28 melanoma, 109%.
Regarding `NC(N)=N/N=C/c1cccc(Cl)c1Cl`, the growth was 69.3% in the assay on DU-145 prostate; 4.22% (active) with K-562 leukemia; 94.9% in the assay with MALME-3M melanoma; 81.6% with MDA-MB-231 breast; 81.3% in the assay with RXF 393 renal; 69.5% with SF-268 CNS. Besides, the growth is 109% in the assay with SF-295 CNS; 96.4% with SF-539 CNS; 70.1% with UACC-257 melanoma; 62.7% in the assay with M14 melanoma; 82.7% with HCT-15 colon; 24% in the assay with HT29 colon. Further, the growth with SNB-75 CNS was 63.8%; in the assay with SNB-19 CNS, 85.8%; in the assay on U251 CNS, 73.3%; in the assay with PC-3 prostate it was 89.2%; in the assay with SK-MEL-5 melanoma it was 85.6%; in the assay with UACC-62 melanoma it was 90.5%. The growth in the assay on LOX IMVI melanoma was 76.4%; in the assay on SK-MEL-28 melanoma, 99.2%.
As to `COc1cc(/C=C/c2cc(/C=C/c3ccc(O)c(OC)c3)n(C(=O)c3ccccc3Br)n2)ccc1O`, the growth with DU-145 prostate was 28.9%; with K-562 leukemia, 3.62% (active); in the assay on MALME-3M melanoma it was 23.4%; with MDA-MB-231 breast it was 39.7%; in the assay on RXF 393 renal, -3.83% (active); in the assay with SF-268 CNS it was 28%. Besides, the growth in the assay on SF-295 CNS was -29.7% (active); in the assay on SF-539 CNS it was 4.02% (active); in the assay on UACC-257 melanoma, 87.1%; in the assay on M14 melanoma, 5.42% (active); with HCT-15 colon, 16.2%; in the assay on HT29 colon, 0.381% (active). The growth in the assay on SNB-75 CNS was 27.3%; with SNB-19 CNS, 36.2%; in the assay with U251 CNS it was 35.1%; in the assay on PC-3 prostate, 12.9%; with SK-MEL-5 melanoma it was -1.91% (active); in the assay on UACC-62 melanoma, 3.48% (active). Further, the growth with LOX IMVI melanoma is 9.29% (active); in the assay with SK-MEL-28 melanoma it was 28.6%.
Turning to `NS(=O)(=O)c1ccc(CCn2c(SCC(=O)N/N=C/c3cccnc3)nc3ccccc3c2=O)cc1`, the growth is 98.9% in the assay with DU-145 prostate; 61% in the assay on K-562 leukemia; 81.7% in the assay on MALME-3M melanoma; 98.5% in the assay with MDA-MB-231 breast; 93.4% with RXF 393 renal; 89.7% in the assay with SF-268 CNS. Also, the growth was 85.7% in the assay on SF-295 CNS; 104% in the assay with SF-539 CNS; 107% with UACC-257 melanoma; 94.7% in the assay with M14 melanoma; 83% with HCT-15 colon; 109% with HT29 colon. In addition, the growth in the assay on SNB-75 CNS is 90.8%; in the assay on SNB-19 CNS, 100%; in the assay with U251 CNS it was 87.7%; in the assay with PC-3 prostate, 83.8%; with SK-MEL-5 melanoma, 79.5%; with UACC-62 melanoma, 84.5%. The growth with LOX IMVI melanoma is 85%; in the assay on SK-MEL-28 melanoma it was 101%.
As to `O=C(O)CSc1ccc(NCc2oc(CO)cc(=O)c2O)cc1`, the growth in the assay with DU-145 prostate was 110%; with K-562 leukemia, 89%; in the assay with MALME-3M melanoma it was 99.6%; in the assay on MDA-MB-231 breast, 97.2%; in the assay with RXF 393 renal it was 110%; in the assay on SF-268 CNS it was 107%. Moreover, the growth with SF-295 CNS was 106%; in the assay with SF-539 CNS, 92.2%; with UACC-257 melanoma, 105%; in the assay with M14 melanoma, 74.6%; in the assay on HCT-15 colon, 107%; in the assay with HT29 colon, 99.5%. Besides, the growth with SNB-75 CNS was 87%; with SNB-19 CNS, 110%; with U251 CNS it was 103%; in the assay on PC-3 prostate, 98.8%; in the assay with SK-MEL-5 melanoma, 99.8%; with UACC-62 melanoma it was 102%. Besides, the growth was 91.7% with LOX IMVI melanoma and 104% with SK-MEL-28 melanoma.
Regarding `CCCCOC(=O)c1cc(O)c(O)c(O)c1`, the growth with DU-145 prostate was 74%; with K-562 leukemia it was 66.3%; with MALME-3M melanoma, 122%; with MDA-MB-231 breast, 66.4%; in the assay with RXF 393 renal, 82%; in the assay on SF-268 CNS it was 53.5%. Further, the growth with SF-295 CNS was 102%; with SF-539 CNS, 48.5%; with UACC-257 melanoma it was 96.4%; in the assay with M14 melanoma it was 84.1%; in the assay with HCT-15 colon it was 49.1%; in the assay with HT29 colon, 85.3%. The growth was 55.6% with SNB-75 CNS; 88.9% in the assay with SNB-19 CNS; 65.2% with U251 CNS; 80.4% with PC-3 prostate; 93.5% in the assay with SK-MEL-5 melanoma; 62% with UACC-62 melanoma. Moreover, the results for the growth with LOX IMVI melanoma and with SK-MEL-28 melanoma were 74.4% and 90.6%, respectively.
Consider `O=C(O)c1ccccc1Oc1cc(-c2ccco2)nc(OCCN2CCOCC2)n1`, for which the growth in the assay on DU-145 prostate was 113%; in the assay on K-562 leukemia it was 107%; in the assay with MALME-3M melanoma, 98.3%; in the assay with MDA-MB-231 breast, 98.8%; in the assay with RXF 393 renal, 115%; with SF-268 CNS it was 114%. Further, the growth is 102% in the assay with SF-295 CNS; 108% in the assay on SF-539 CNS; 108% in the assay with UACC-257 melanoma; 99.1% in the assay on M14 melanoma; 101% with HCT-15 colon; 92.5% in the assay on HT29 colon. For the same compound, the growth with SNB-75 CNS is 92.4%; with SNB-19 CNS, 96.9%; in the assay with U251 CNS it was 113%; with PC-3 prostate it was 127%; in the assay on SK-MEL-5 melanoma, 99.9%; with UACC-62 melanoma, 98.9%. Moreover, the results for the growth with LOX IMVI melanoma and in the assay on SK-MEL-28 melanoma were 99.5% and 106%, respectively.
